Measured values as given in PubChem BioAssay AID720513 (Broad Institute, 2013).
Screen size: about 2,100 compounds; about 480 (23%) were called active. Another 5% or so got no clear call; they are omitted.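 Rule for the calls: active = fitted curve reaches 40% activation at or below the top valid concentration, in every replicate test; inconclusive = replicate tests disagree on the call; inactive = the rest, including activity in the opposite direction.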 Not all results are given here. Measured potencies and affinities stand elsewhere.

Experiment: PGC1a acetylation increase, cellular AlphaLISA – cell-based, cherry-picked samples, set 6, dose response (AID 720513);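 note: cells made to overexpress flag tagged PGC1a plus GCN5 acetyltransferase by viral infection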
Settings: U2OS PGC1a acetylation AlphaLISA, overnight, 0 = neutral, -100 = inhibitor control; series mostly up to 19.5 µM

outcome, inactive:
Cn1nc(C(C)(C)C)cc1NC(=O)C1(C)CCN1C(=O)C1(c2ccccc2)CCCC1 (centres undefined), COc1ccc(-c2onc(C)c2-c2ccc(C(=O)OC(C)C)o2)c(O)c1, N#Cc1ccc(CCc2ccccc2)[nH]c1=O, NS(=O)(=O)c1ccc(-c2ccc(/C=C3\C(=O)Nc4cc(Cl)ccc43)o2)cc1, O=C(Nc1nc2c(s1)CN(Cc1ccccc1)CC2)c1c(F)cccc1F, COc1ccc(-c2[nH]ncc2CN(C)C(C)c2ccon2)cc1F (centres undefined), COc1cccc(-n2c(-c3cccc(S(=O)(=O)N(C)C)c3)n[nH]c2=S)c1, COc1ccc(OC)c(-n2c(-c3ccc(C)cc3)n[nH]c2=S)c1, CCC(C)C(NC(=O)C1CCC(C)CC1)C(=O)NCc1cccnc1 (centres undefined), COc1cccc(S(=O)(=O)N[C@H]2CC[C@H](CC(=O)NCc3ccc(F)cc3)O[C@@H]2CO)c1, COc1cccc(Cn2c(NCc3cccnc3)nc3c2c(=O)n(C)c(=O)n3C)c1, Cc1ccc(S(=O)(=O)Nc2ccccc2C(=O)NCc2cccnc2)cc1, COc1ccc2nc(NCc3cccnc3)sc2c1, CCn1cc(C(=O)NCc2cccnc2)c2cc(OC)c(OC)cc2c1=O, C[C@H]1CN([C@@H](C)CO)C(=O)c2cc(C3=CCCC3)cnc2O[C@@H]1CN(C)C(=O)c1cccnc1, Cc1ccccc1S(=O)(=O)N[C@H]1CC[C@H](CCn2cc(Cc3ccccc3)nn2)O[C@@H]1CO, COc1ccccc1C#Cc1ccc2c(c1)O[C@@H](CN(C)Cc1cccnc1)[C@H](C)CN([C@@H](C)CO)S2(=O)=O, CO[C@H]1CN(C)C(=O)c2cc(NS(=O)(=O)c3cn(C)cn3)ccc2OC[C@@H](C)NC[C@H]1C, CCCCN(c1ccccc1)c1ncnc(N)c1[N+](=O)[O-], COC(=O)c1cccc(NC(=O)CSc2nnc(C)n2C)c1, COc1ccccc1Nc1nc(NCCC(C)C)nc(N)c1[N+](=O)[O-], Cn1nnnc1Sc1ncnc2scc(-c3cccc(S(C)(=O)=O)c3)c12, Cc1ccc(C)c(S(=O)(=O)N(C(=O)c2ccncc2)c2ccc(OC(=O)c3ccncc3)cc2)c1, C=CCNC(=O)c1cnn(-c2ccccc2)c1-c1ccccc1, CO[C@@H]1CN(C)C(=O)c2ccc(NC(C)=O)cc2OC[C@@H](C)N(C(=O)Cc2cccnc2)C[C@@H]1C, O=C(Cn1ncc(Cl)c(Cl)c1=O)NCC1CCCCC1, C[C@@H]1CN([C@H](C)CO)C(=O)Cc2cc(NC(=O)CCC(F)(F)F)ccc2O[C@H]1CN(C)S(C)(=O)=O, CCOC(=O)C1=C(Nc2ccccc2)OCC1=O, O=C(NCc1cccnc1)/C(=C/c1ccc(-c2ccc(Cl)cc2)o1)S(=O)(=O)c1ccccc1, CC1=CCC2C(=O)N(c3cccc(C(=O)NCc4ccccc4)c3)C(=O)C2C1 (centres undefined), Cc1ccc(S(=O)(=O)Nc2cccc3c2O[C@H](CN(C)Cc2ccc(Cl)c(Cl)c2)[C@@H](C)CN([C@@H](C)CO)C3=O)cc1, CN(C)c1nc(SCCOC(=O)COc2ccc(Cl)cc2Cl)nc(N(C)C)n1, CCCc1cc(=O)oc2cc(C)cc(O)c12, CC(=O)Nc1ccc2c(CSc3nncs3)cc(=O)oc2c1, COC(=O)[C@]1(Cc2ccccc2)N=C(c2ccc(OCCCO)cc2)O[C@@H]1c1ccccc1CN=[N+]=[N-], O=[N+]([O-])c1cc(F)c2cccnc2c1O, Cc1ccc2[nH]c3ccccc3c(=O)c2c1, CCN(CC(=O)Nc1ccccc1C(F)(F)F)C(=O)CCSc1ccc(F)cc1, O=C(NCc1cccnc1)/C(=C\c1ccc(-c2cccc(Cl)c2)o1)S(=O)(=O)c1ccccc1, O=C(CCNNC(=O)c1ccncc1)NCc1ccccc1, O=C(NCc1cccnc1)C1CC(=O)N(C2CCCCC2)C1 (centres undefined), O=C(NCc1cccnc1)/C(=C\c1ccc(-c2ccc(Cl)c(Cl)c2)o1)S(=O)(=O)c1ccccc1, O=C(Cc1ccccn1)NCC[C@H]1CC[C@@H](NC(=O)Nc2ccc(C(F)(F)F)cc2)[C@@H](CO)O1, O=C(NC1=NCCS1)C1CC(=O)N(c2ccccc2)C1 (centres undefined), O=C(Nc1cccc2[nH]ncc12)c1ccc(F)cc1, O=C(C[C@@H]1CC[C@@H](NC(=O)C2CCC2)[C@H](CO)O1)NCC1CC1, CCC(=O)Nc1ccc(C(=O)COC(=O)c2sc(C)nc2C)cc1, CC(C)C[C@H]1CNC(=S)N1CC1CCCN1C[C@H](Cc1ccccc1)N1C[C@H](Cc2ccc(O)cc2)N(CC2CCCCCC2)C1=S (some centres undefined), CC(N=C1NS(=O)(=O)c2ccccc21)C(=O)NCCCc1ccccc1 (centres undefined), CCOc1ccc2nc(NCCNC(=O)Nc3ccccc3)c(C#N)cc2c1, Cc1ccccc1OCC(O)CNC1CCC(NCC(O)COc2ccccc2C)CC1 (centres undefined), C[C@H](CO)N1C[C@H](C)[C@H](CN(C)C(=O)CN(C)C)Oc2cc(-c3cncnc3)ccc2S1(=O)=O, CCN1CCN(Cc2ccc(NC(=O)c3cc(NC(=O)c4cncc(-c5ccc(C#N)cc5)c4)cc(OC)c3)cc2C(F)(F)F)CC1, COc1ccc(OCCc2nnc(N)s2)cc1, CN(NC(=O)c1ccccc1F)c1nc(C(F)(F)F)nc2ccccc12, C[C@@H](C(=O)Nc1nc2ccc(F)cc2s1)N1C(=O)C2CC=CCC2C1=O (some centres undefined), C[C@@H]1CN([C@H](C)CO)S(=O)(=O)c2ccc(C#CC3CCCC3)cc2O[C@H]1CN(C)C, O=C(NCC1CC1)Nc1ccccc1F, C/C=C/c1ccc2c(c1)O[C@@H](CN(C)C(=O)NC(C)C)[C@H](C)CN([C@H](C)CO)S2(=O)=O, COc1cccc(-c2ccc(C3[C@@H]4CN(Cc5cccc(F)c5)C[C@H]3N4)cc2)c1 (some centres undefined), Fc1cccc(CN2C[C@@H]3N[C@H](C2)C3c2ccc(-c3ccccc3)cc2)c1 (some centres undefined), COc1ccc(-c2ccc(C3[C@@H]4CN(Cc5ccccn5)C[C@H]3N4)cc2)cc1 (some centres undefined), Cc1cccc(-c2ccc(C3[C@@H]4CN(Cc5cccc(F)c5)C[C@H]3N4)cc2)c1 (some centres undefined), COc1cc(CN2C[C@@H]3N[C@H](C2)C3c2ccc(-c3cccc(OC)c3)cc2)cc(OC)c1 (some centres undefined), COc1ccccc1CN1C[C@@H]2N[C@H](C1)C2c1ccc(-c2ccccc2)cc1 (some centres undefined), Fc1ccc(-c2ccc(C3[C@@H]4CN(Cc5ccccc5)C[C@H]3N4)cc2)cc1 (some centres undefined), CC1CN(C(=O)COC(=O)[C@@H]2CC(O)CN2S(=O)(=O)c2ccc3c(c2)OCCO3)CC(C)O1 (some centres undefined), CCn1c(C)c(C)c2cc(C(=O)NCCN3CCOCC3)ccc21, CN1C(C(=O)Nc2ccccn2)=C(O)c2sc(Cl)cc2S1(=O)=O, CO[C@H]1CN(C)C(=O)c2cc(NS(C)(=O)=O)ccc2OC[C@H](C)N(C(=O)NC(C)C)C[C@H]1C, C[C@@H]1CN([C@@H](C)CO)S(=O)(=O)c2ccc(C#CC3CCCCC3)cc2O[C@H]1CN(C)Cc1cccnc1, CN1CCN2c3ncccc3Cc3ccccc3[C@@H]2C1, Fc1ccc(/C=C2\CCCC3=C2Nc2ncnn2C3c2ccc(F)cc2)cc1 (centres undefined), CC(C)(C)NS(=O)(=O)c1ccc(CCC(=O)N2CCOCC2)cc1, CCC(=O)N[C@H]1CC[C@H](CCNC(=O)Nc2ccc(C(F)(F)F)cc2)O[C@H]1CO, COc1cccc(CN2C[C@@H]3N[C@H](C2)C3c2ccc(-c3ccccc3OC)cc2)c1 (some centres undefined), COc1cc(CN2C[C@@H]3N[C@H](C2)C3c2ccc(-c3ccccc3C)cc2)cc(OC)c1 (some centres undefined), CC(C)c1ccc(-c2nnn(CC(=O)N3CCCCC3)n2)cc1, Cc1ccc(S(=O)(=O)N2CCCC2)cc1C(=O)O, CN(C)CCCN(C(=O)CCOc1ccccc1)c1nc2ccc(F)cc2s1, CC(C)CC#Cc1cnc2c(c1)C(=O)N([C@@H](C)CO)C[C@@H](C)[C@H](CN(C)C(=O)c1ccccc1)O2, C[C@@H]1CN([C@@H](C)CO)C(=O)c2c(c3ccccc3n2C)-c2ccccc2CO[C@H]1CN(C)S(=O)(=O)c1ccsc1, CC(C)NC(=O)N(C)C[C@H]1Oc2c(NS(=O)(=O)c3cn(C)cn3)cccc2C(=O)N([C@@H](C)CO)C[C@@H]1C, CC(C)[C@H](C)NC(=O)N(C)C[C@@H]1OCc2ccccc2-c2ccccc2C(=O)N([C@@H](C)CO)C[C@H]1C, CCN(C(=O)COC(=O)/C=C/c1cccc(Cl)c1)c1c(N)n(Cc2ccccc2)c(=O)[nH]c1=O, Clc1ccccc1OCCCCN1CCCC1, CO[C@H]1CN(C)C(=O)c2cc(NS(C)(=O)=O)ccc2OC[C@@H](C)N(C(=O)CC2CC2)C[C@H]1C, CCOC(=O)CSc1nccc(N(C)C)c1C#N, CC(NCc1cccs1)C(=O)NC1CCCCC1 (centres undefined), O=C(OCc1cnc(Cl)s1)c1cccs1, CO[C@@H]1CN(C)C(=O)c2ccc(NC(=O)c3ccc(Oc4ccccc4)cc3)cc2OC[C@@H](C)N(C(C)=O)C[C@H]1C, COc1ccc(S(=O)(=O)N(C)C[C@H]2Oc3ccc(NC(=O)CCN4CCOCC4)cc3C(=O)N([C@@H](C)CO)C[C@@H]2C)cc1, O=C(Nc1ccc([N+](=O)[O-])cn1)c1ccc(Br)o1, CSCC[C@H](NC(=O)c1ccc(Br)o1)c1nnc2ccccn12
